Screening data from PubChem BioAssay.
Shown are actives, neighbours in structure and some others; about 1.6% of the full set was active somewhere.
p53ts 32C kill = qHTS Screen for Compounds that Selectively Target Cancer Cells with p53 Mutations: Cytotoxicity of p53ts Cells at the Permissive Temperature; H1299-p53A138V at 32C, ATP luminescence viability, 24 h; Potency, µM (top dose mostly 46.1 µM), inactives show at the highest dose activity change, negative = cytotoxicity, most hits filed as cytotoxic; 0.93% of 130,000 active;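 note: 0% = DMSO and -100% = full killing by reference compound; nearly all actives have a fitted effect of over 55% in size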
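Cells: H1299 p53ts (A138V), 600/well, pre-incubated 16–30 h at 37C. Cpd up to 46 uM, 24 h, 32C. Readout: ATPlite luminescence, 20 min RT. Normalization: DMSO vs tamoxifen 100 uM. AC50 by Hill equation.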
Peg3 imprint = qHTS Assay for Compounds that Induce Erasure of Genomic Imprints. 0.02% of 110,000 active. mouse ES Peg3-LacZ reporter, beta-gal luminescence, 40 h. AID 1948, 2009. Potency, µM (titrated, usually from 60.7 µM), for inactives: at the top dose activity change, positive = activation, usual class: activators
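Readout: BetaGlo luminescence (5 min, room temp) for LacZ from the normally silent maternal Peg3 allele in female Peg3LacZ-Neo ES cells. Cells 300/well, 40 h, 37C, 5% CO2. Data normalized per plate to negative controls.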
p53ts 39C kill = qHTS Screen for Compounds that Selectively Target Cancer Cells with p53 Mutations: Cytotoxicity of p53ts Cells at the Nonpermissive Temperature. AID 902, 2007. H1299-p53A138V viability at 39C, ATP luminescence, 24 h. 1.5% of 130,000 active. Potency, µM (doses to about 46.1 µM), for the others: at the top dose activity change, negative = cell killing, most hits filed as cytotoxic; note: % is set by controls: 0 for no effect and ±100 for the full control effect; nearly all actives have a fitted effect of over 55% in size
An asterisk follows results filed as active; [ ] = remark or other dose. Calls come from the whole dose curve; as a rule, active = well fitted curve in the direction sought with a large enough effect; inconclusive = small, poorly fitted or top-dose-only effect, or another doubt; inactive = no such curve, though single readings can be large; an effect the other way counts as inactive or inconclusive. Potency is the fitted concentration of half-maximal effect.

Results for COc1ccc2c(c1)c1c(C)c3cnccc3c(C)c1n2CCCN ?
Peg3 imprint: -36%[10.9 µM]

Results for COc1cc(-c2nc3ccc(C)cn3c2Nc2ccc(Cl)cc2)ccc1O ?
p53ts 32C kill: -14%; Peg3 imprint: 5%[10.9 µM]; p53ts 39C kill: 16µM*

How did Cc1ccc(C(=O)Nc2c(C(=O)NCc3ccc(Cl)cc3)sc3nc(C)cc(C)c23)cc1 do in these assays?
p53ts 32C kill: inconclusive; Peg3 imprint: -9%[10.9 µM]; p53ts 39C kill: inconclusive

Results for CC(=O)c1nc2ccccc2n1S(=O)(=O)c1ccc(C)cc1 ?
p53ts 32C kill: 5%; Peg3 imprint: -15%; p53ts 39C kill: 0%

Results for COc1cccc(NC(=O)c2oc3ccccc3c2NC(=O)c2ccc(OC(C)C)cc2)c1 ?
p53ts 32C kill: inconclusive; Peg3 imprint: -16%[10.9 µM]; p53ts 39C kill: 10µM*

How did Cc1cccc(CSc2ncc(Cl)c(C(=O)Nc3nnc(C)s3)n2)c1 do in these assays?
p53ts 32C kill: 2%; Peg3 imprint: -11%[10.9 µM]; p53ts 39C kill: -16%

How did COc1ccc(S(=O)(=O)N(CC(=O)NCCSc2ccccc2)c2ccc(Cl)cc2)cc1 do in these assays?
p53ts 32C kill: -10%; Peg3 imprint: -18%[10.9 µM]; p53ts 39C kill: 6%

Results for CCCn1c(C)nc2c(N3CCC(N4CCN(C)CC4)CC3)nc(C)nc21 ?
p53ts 32C kill: -9%; Peg3 imprint: -13%; p53ts 39C kill: -8%

Results for Cc1cccc(-n2ncc3c(N4CCN(c5ccccc5)CC4)ncnc32)c1 ?
p53ts 32C kill: 4%; Peg3 imprint: -13%[10.9 µM]; p53ts 39C kill: -6%

What do the screens show for `COc1cccc(-c2nnc3sc(CN4CCCCC4)cn23)c1`?
p53ts 32C kill: 7%; Peg3 imprint: -18%[10.9 µM]; p53ts 39C kill: -20%

What do the screens show for `COc1cccc(Cn2c(=O)n(Cc3ccco3)c(=O)c3oc4ccccc4c32)c1`?
p53ts 32C kill: 14%; Peg3 imprint: -13%[10.9 µM]; p53ts 39C kill: 0%

How did CCCc1ccc(OC(=O)CSc2nnc(-c3cccs3)o2)cc1 do in these assays?
p53ts 32C kill: -9%; Peg3 imprint: -1%[10.9 µM]; p53ts 39C kill: -13%

How did Cc1cc(Nc2cccc(F)c2)nc(-c2ccccc2O)n1 do in these assays?
p53ts 32C kill: inconclusive; Peg3 imprint: -23%; p53ts 39C kill: 16µM*

What do the screens show for `CC(C)(C)c1ccc(-c2noc(CCC(N)=O)n2)cc1`?
p53ts 32C kill: inconclusive; Peg3 imprint: -11%; p53ts 39C kill: inconclusive

What do the screens show for `CCN(CC)c1ccc(NC(=O)Nc2cccc(C(C)=O)c2)cc1`?
p53ts 32C kill: 13µM*; Peg3 imprint: -11%; p53ts 39C kill: 13µM*

What do the screens show for `Cc1cc(C)cc(NC(=O)CSc2oc(-c3ccco3)nc2S(=O)(=O)c2ccccc2)c1`?
p53ts 32C kill: 13%; Peg3 imprint: -9%[10.9 µM]; p53ts 39C kill: 21%

How did CCOCCCNc1ncnc2c1cnn2-c1ccc(C)c(C)c1 do in these assays?
p53ts 32C kill: -6%; Peg3 imprint: -9%[10.9 µM]; p53ts 39C kill: inconclusive

Results for CN1CCc2nc3sc(C(=O)Nc4ccccc4C(F)(F)F)c(N)c3cc2C1 ?
p53ts 32C kill: 2%; Peg3 imprint: -6%[10.9 µM]; p53ts 39C kill: -16%

How did Nc1ccc2nc(-c3cc(Cl)c(N)c(Cl)c3)[nH]c2c1 do in these assays?
p53ts 32C kill: 14µM*; p53ts 39C kill: inconclusive

Results for COC(=O)c1nc2n(n1)C(c1cc(OC)ccc1OC)C=C(c1ccc(Br)cc1)N2 (configuration not stated) ?
p53ts 32C kill: 12%; Peg3 imprint: -11%[10.9 µM]; p53ts 39C kill: -47%

How did Cc1c(Cl)cccc1NC(=O)C1CCCN(c2nnc(-n3c(C)ccc3C)s2)C1 (configuration not stated) do in these assays?
p53ts 32C kill: -6%; Peg3 imprint: 9%[10.9 µM]; p53ts 39C kill: -11%

What do the screens show for `COc1ccc(Nc2ncnc3c2cnn3-c2ccc(C)cc2)cc1Cl`?
p53ts 32C kill: -7%; Peg3 imprint: 17%[10.9 µM]; p53ts 39C kill: inconclusive

How did CNc1ccc(-c2nc(-c3ccccn3)no2)cc1[N+](=O)[O-] do in these assays?
p53ts 32C kill: -2%; Peg3 imprint: -6%[10.9 µM]; p53ts 39C kill: -11%

How did Cc1cccc(CNc2ncncc2-c2cccc(NS(C)(=O)=O)c2)c1 do in these assays?
p53ts 32C kill: -3%; Peg3 imprint: 12%; p53ts 39C kill: 1%

Results for COc1ccc2nc(NC(=O)c3nc(S(=O)(=O)Cc4ccccc4F)ncc3Cl)sc2c1 ?
p53ts 32C kill: inconclusive; Peg3 imprint: -40%[10.9 µM]; p53ts 39C kill: 4µM*

How did COc1ccc(C(=O)Nc2nc3n(n2)C(c2ccc(F)cc2)C=C(c2ccc(Cl)cc2)N3)cc1 (configuration not stated) do in these assays?
p53ts 32C kill: -4%; Peg3 imprint: -12%[10.9 µM]; p53ts 39C kill: -7%

Results for CCC1CCCCN1CCCNC(=O)c1cc2c(Cl)nc3ccc(C)cc3c2s1 (configuration not stated) ?
p53ts 32C kill: -14%; Peg3 imprint: -16%[10.9 µM]; p53ts 39C kill: 13µM*

Results for CN(C)c1nc(N)c(C(=O)Nc2cccnc2)nc1Cl ?
p53ts 32C kill: 13µM*; Peg3 imprint: -41%; p53ts 39C kill: 5µM*

Results for COc1ccc(/C=C/C(=O)c2cccs2)c(OC)c1 ?
p53ts 32C kill: 16µM*; Peg3 imprint: -25%; p53ts 39C kill: 5µM*

How did CCCCOC(=O)c1ccc(NC(=O)c2sc3nc(C)cc(C)c3c2N)cc1 do in these assays?
p53ts 32C kill: 16µM*; Peg3 imprint: -12%[10.9 µM]; p53ts 39C kill: inconclusive

What do the screens show for `COc1ccc(NC(=O)CSc2nnc(NC(=O)NC3CCCCC3)s2)cc1OC`?
p53ts 32C kill: 10µM*; Peg3 imprint: -8%[10.9 µM]; p53ts 39C kill: 7.9µM*

Results for CCCCN1C(=O)/C(=C2\SC(N3CCCCC3)=NC2=O)c2ccccc21 ?
p53ts 32C kill: 13µM*; Peg3 imprint: -28%; p53ts 39C kill: 16µM*

Results for O=C(Nc1ccccc1)c1cc([N+](=O)[O-])ccc1Cl ?
p53ts 32C kill: inconclusive; Peg3 imprint: -27%; p53ts 39C kill: -15%

Results for CCc1ccc(S(=O)(=O)Nc2cccc(-c3ccc(OC)nn3)c2)s1 ?
p53ts 32C kill: -12%; Peg3 imprint: -8%[10.9 µM]; p53ts 39C kill: -9%

What do the screens show for `CC(C)CSc1ccccc1NC(=O)c1sc2nc(-c3ccncc3)ccc2c1N`?
p53ts 32C kill: -5%; Peg3 imprint: -26%[10.9 µM]; p53ts 39C kill: 1%

Results for CCOC(=O)N1CCC(Nc2c(OCC)c(=O)c2=O)CC1 ?
p53ts 32C kill: 0%; Peg3 imprint: -7%; p53ts 39C kill: 0%

Results for CCCCCN1C(C(=O)c2ccccc2)=C(OC(=O)CC)c2ccccc2S1(=O)=O ?
p53ts 32C kill: inconclusive; Peg3 imprint: -21%[10.9 µM]; p53ts 39C kill: -7%

How did CCn1c(SCC(=O)c2cc(C)n(CC3CCCO3)c2C)nc2ccccc21 (configuration not stated) do in these assays?
p53ts 32C kill: -6%; Peg3 imprint: -14%; p53ts 39C kill: -5%

How did Fc1ccc(Nc2nc(SCc3cccc(Cl)c3)nc3ccccc23)cc1 do in these assays?
p53ts 32C kill: 13%; Peg3 imprint: -13%[10.9 µM]; p53ts 39C kill: inconclusive
